Experimental data published in ChEMBL document CHEMBL4513216, “Probing the Open Global Health Chemical Diversity Library for Multistage-Active Starting Points for Next-Generation Antimalarials” (ACS Infect Dis, 2020).
In all, about 69,000 compounds went through this assay and about 8,600 (12%) showed an effect of 50% or more. The sample as a whole holds a higher share of strong results than the screen did.

System: Plasmodium berghei
Experiment: Screen against P. berghei liver stage (PbLuc), transformed with Luciferase, at 10uM
Format: functional, HepG2
Conditions: tested at 10 uM

Going from `COCCOCC(=O)N1C[C@@H]2CC[C@H](Oc3ccccc3F)[C@@H]2C1` to `COCCc1noc(CN2CCC(c3ccccc3C(=O)O)C2)n1` (configuration not stated), the INHIBITION rises from 15.9% to 35.7%.

First: O[C@H]1CCN(CCCOc2ccccc2F)C[C@@]12CCCO2
Second: O=C(Cc1ccccn1)N1CCN2C[C@H](OCCN3CCCC3)C[C@H]2C1
The INHIBITION of the first is lower: 33.85% for the first, 68.4% for the second.

First: Fc1cccc(-n2ccc(CN3CCCC3Cn3cccn3)n2)c1 (configuration not stated)
Second: O=C(Cc1ccccn1)N1CCN2C[C@H](Oc3cccc(F)c3)C[C@H]2C1
The INHIBITION of the first is lower: -31.8% for the first, 33% for the second.

Compared with `Cc1ccc2cc(CNCCN3CCCC3)c(=O)[nH]c2c1`, `CN1CCc2ccc(NCc3cccs3)cc2C1=O` is lower in INHIBITION: 39.7% for the first, -99.6% for the second.

Compared with `O=C(NCc1ccc2c(c1)CCCO2)c1ccccc1C1CCNC1` (configuration not stated), `O=C(NCc1ccc2c(c1)CCCO2)c1ccc(C2CCNC2)cc1` (configuration not stated) is higher in INHIBITION: -26.1% for the first, 50.4% for the second.

Compared with `O=C(NCc1ccc2c(c1)CCCO2)C1CNCCO1` (configuration not stated), `CC(C(=O)NCc1ccc(N2CCCCCC2)nc1)S(C)(=O)=O` (configuration not stated) is lower in INHIBITION: 12.9% for the first, -12.2% for the second.

Compared with `Cc1noc(CCCC(=O)NCCc2cc3ccccc3[nH]2)n1`, `Cc1n[nH]c2nc(-c3cccc(Cl)c3)cc(C(=O)O)c12` is lower in INHIBITION: 7.18% for the first, -1.99% for the second.

Compared with `CC(=O)N[C@@H]1C[C@H](c2ccc(OCCO)cc2)OC2(CCOCC2)C1`, `Cc1ccc(CN2CC(C(=O)Nc3ccccc3)C3(CCOCC3)C2)o1` (configuration not stated) is lower in INHIBITION: 18.3% for the first, -24.9% for the second.

Going from `O=C(c1cscn1)N1CCC2(CN(Cc3ccoc3)C2)C1` to `Cc1ccc(CN2CC3(CCN(C(=O)c4cscn4)C3)C2)s1`, the INHIBITION rises from 34.4% to 35.1%.

First: Cc1nc(CN2CCC3(CC2)CCN(C(=O)c2cscn2)C3)cs1
Second: O=C(c1cscn1)N1CCC2(CCN(Cc3nccs3)CC2)C1
The INHIBITION of the first is higher: 75.4% for the first, 14.8% for the second.

Compared with `Cc1noc(C)c1CN1CCC2(CC1)CCN(C(=O)c1cscn1)C2`, `Cc1ccc(CN2CC3(CCN(C(=O)c4cscn4)C3)C2)o1` is higher in INHIBITION: 40.8% for the first, 54.7% for the second.

Compared with `Cc1cnc(N2CC3(CCN(C(=O)c4cccnc4)C3)C2)nc1`, `Cc1ccc(CN2CC3(CCN(C(=O)c4cccnc4)C3)C2)o1` is higher in INHIBITION: 22.2% for the first, 71.1% for the second.

Going from `Cc1ccc(CN2CCC3(CC2)CCN(C(=O)c2cccnc2)C3)o1` to `O=C(c1cccnc1)N1CCN2C[C@H](Oc3cncnc3)C[C@H]2C1`, the INHIBITION rises from 34% to 55.5%.

First: CNC(C(=O)OC)c1cc(F)ccc1F (configuration not stated)
Second: CC(C)n1ccc2cc(C(=O)Nc3nc[nH]n3)ccc21
The INHIBITION of the first is higher: -0.219% for the first, -22.4% for the second.

First: Cn1cc(CN2CCC[C@]3(C(=O)O)CN(c4ncccn4)C[C@@H]3C2)cn1
Second: O=C(c1ccnnc1)N1CCN2C[C@H](OCc3ccccn3)C[C@H]2C1
The INHIBITION of the first is lower: -44.2% for the first, -5.05% for the second.

First: Cc1ccc(NC(=O)C2CSCN2C(=O)c2ccncc2)c(C)c1 (configuration not stated)
Second: O=C(c1ccncc1)N1CCN2C[C@H](Oc3cncnc3)C[C@H]2C1
The INHIBITION of the first is lower: 16.1% for the first, 23.3% for the second.

Compared with `O=S(=O)(c1ccccc1)N1CCOC(Cn2ccnc2)C1` (configuration not stated), `CCn1cc(C(=O)NC2CCN(S(C)(=O)=O)CC2)c2ccccc21` is higher in INHIBITION: -12.3% for the first, 2.37% for the second.

First: O=C(c1cscn1)N1CC[C@@H]2[C@@H]1CCN2C1CCOC1 (some centres not stated)
Second: Cc1ccc(O[C@@H]2C[C@H]3CN(C(=O)c4cnccn4)CCN3C2)cc1
The INHIBITION of the first is higher: 12.6% for the first, -28.8% for the second.

Compared with `O=C(Cc1ccccn1)N1CCN2C[C@H](Oc3cncnc3)C[C@H]2C1`, `O=C(Cc1cccc(F)c1)N1CCN2C[C@H](Oc3cncnc3)C[C@H]2C1` is lower in INHIBITION: 67.2% for the first, 39.4% for the second.

First: O=C(c1ccco1)N1CCN2C[C@H](Oc3cncnc3)C[C@H]2C1
Second: O=C(c1ccnnc1)N1CCN2C[C@H](Oc3cccnc3)C[C@H]2C1
The INHIBITION of the first is higher: -5.63% for the first, -10.2% for the second.

First: O=C(c1ccc(F)cc1)N1CCN2C[C@H](OCc3ccccn3)C[C@H]2C1
Second: Cc1ccc(O[C@@H]2C[C@H]3CN(C(=O)Cc4ccccn4)CCN3C2)cc1
The INHIBITION of the first is lower: -1.71% for the first, 84.7% for the second.

First: CC(C)c1nc(C2CCCN(C(=O)c3ccc4c(c3)OCO4)C2)no1 (configuration not stated)
Second: CC(C)n1ccc2ccc(C(=O)NC3CN4CCC3CC4)cc21 (configuration not stated)
The INHIBITION of the first is lower: 45.1% for the first, 58.2% for the second.

Compared with `Cc1nc(CN2CCCC2c2c(C)nn(C)c2Cl)oc1C` (configuration not stated), `Cn1ccc2ccc(C(=O)NC3CCOC(C)(C)C3)cc21` (configuration not stated) is lower in INHIBITION: 18.2% for the first, 11.7% for the second.

Compared with `O=C1CC(NS(=O)(=O)c2ccc(F)c(Cl)c2)CN1` (configuration not stated), `Cn1c(=O)n(C)c2cc(NS(=O)(=O)Cc3cccc(F)c3)ccc21` is higher in INHIBITION: -6.67% for the first, 18.6% for the second.

Going from `O=C(Cn1c(=O)[nH]c2cn(-c3ccccc3)c(=O)n21)NC1CCCCC1` to `CC(C)n1cc(C(=O)NC2CCS(=O)(=O)C2)c2ccccc2c1=O` (configuration not stated), the INHIBITION rises from -6.61% to 11.1%.

Compared with `Cc1ccc(Cn2c(=O)[nH]c3cccnc3c2=O)cc1`, `O=C1CC2(CCSC2)C(=O)N1Cc1coc(-c2ccc(F)cc2)n1` (configuration not stated) is lower in INHIBITION: -5.64% for the first, -19.7% for the second.

First: c1coc(CN2Cc3ccnn3CC(COCC3CC3)C2)c1 (configuration not stated)
Second: O=C(Nc1ccccc1)N1C[C@@H]2CC[C@H]1CN(Cc1ccccc1)C2
The INHIBITION of the first is lower: -47% for the first, 32.5% for the second.

Going from `COc1cc(NC2CCCN(c3ncccc3C#N)C2)cc(OC)c1` (configuration not stated) to `CC(C)n1cc(C(=O)NC2CN3CCC2CC3)c2ccccc21` (configuration not stated), the INHIBITION rises from 42.1% to 50.8%.

First: CN(C(=O)c1cccc(NCC(=O)O)c1)C(C1CC1)C1CC1
Second: CN(C(=O)c1cccc(NCc2cccs2)c1)C(C1CC1)C1CC1
The INHIBITION of the first is lower: 44.8% for the first, 64.8% for the second.

Compared with `COC(C)c1cccc(NCc2cccs2)c1` (configuration not stated), `COC(C)c1cccc(NCc2ccsc2)c1` (configuration not stated) is lower in INHIBITION: 50.1% for the first, 32.8% for the second.

Going from `COC(C)c1cccc(NCc2cccc(O)c2)c1` (configuration not stated) to `COCCn1ccc2c(C(=O)NC(C)C)cccc21`, the INHIBITION rises from -52.4% to 1.8%.

First: COCCn1ccc2c(C(=O)NC3CN4CCC3CC4)cccc21 (configuration not stated)
Second: Cn1ccc2c(C(=O)NC3CN4CCC3CC4)cccc21 (configuration not stated)
The INHIBITION of the first is higher: 63.8% for the first, 32.2% for the second.

Going from `Cc1c(NC(=O)NC2CN3CCC2CC3)cccc1C(=O)N1CCCC1` (configuration not stated) to `CC(C)n1ccc2c(C(=O)NC3CN4CCC3CC4)cccc21` (configuration not stated), the INHIBITION rises from 21.5% to 50.8%.

`COCCn1ccc2c(C(=O)O)cccc21` showed an INHIBITION of 17.7%.
